Measurements from PubChem BioAssay.
Values without a mark were called inactive. The source made the active and inactive calls.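 The calls were made as follows: active = normalized viability below 100% at a tested concentration; inactive = the rest.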

Test: drug combination growth inhibition, ovarian cancer – cell-based, oncology-focused library, rucaparib conditional, profiling panel (AID 1508598)
Conditions: patient-derived ovarian cancer cells, CellTiter-Glo viability, 144 h; at 1.25 µM; OCI-C5x cells; without rucaparib; stronger effect = lower value

| SMILES | viability |
| --- | --- |
| N#CCNC(=O)c1ccc(-c2ccnc(Nc3ccc(N4CCOCC4)cc3)n2)cc1 | 101% |
| Nc1nc(Nc2ccc(S(N)(=O)=O)cc2)nn1C(=O)c1c(F)cccc1F | 83.9% (active) |
| O=C(Nc1ccccc1-c1cn2c(CN3CCNCC3)csc2n1)c1cnc2ccccc2n1 | 120% |
| COc1ccc(-c2ccc3c(N4CCOCC4)nc(N4C[C@@H](C)O[C@@H](C)C4)nc3n2)cc1CO | 124% |
| CC1(C)CNc2cc(NC(=O)c3cccnc3NCc3ccncc3)ccc21 | 146% |
| COc1cc2nccc(Oc3ccc(NC(=O)Nc4cc(C)on4)c(Cl)c3)c2cc1OC | 93.1% (active) |
| N#Cc1c(NC(=O)c2cccc3ccccc23)sc2c1CCCC2 | 106% |
| COc1ccc(-c2ccc3c(N4CCOC[C@@H]4C)nc(N4CCOC[C@@H]4C)nc3n2)cc1CO | 47.3% (active) |
| Cc1cnc(NC(=O)Nc2cc(Br)c(C)cc2OC[C@@H]2CNCCO2)cn1 | 71.2% (active) |
| COC(=O)c1ccc2c(C(=Nc3ccc(N(C)C(=O)CN4CCN(C)CC4)cc3)c3ccccc3)c(O)[nH]c2c1 | 116% |
| Cc1ccc(F)c(NC(=O)Nc2ccc(-c3cccc4[nH]nc(N)c34)cc2)c1 | 123% |

Same assay, conditions: patient-derived ovarian cancer cells, CellTiter-Glo viability, 144 h; at 1.25 µM; OCI-P5x cells; with rucaparib 20 µM; stronger effect = lower value; 100% = cells with rucaparib alone

| SMILES | viability |
| --- | --- |
| N#CCNC(=O)c1ccc(-c2ccnc(Nc3ccc(N4CCOCC4)cc3)n2)cc1 | 84.2% (active) |
| Nc1nc(Nc2ccc(S(N)(=O)=O)cc2)nn1C(=O)c1c(F)cccc1F | 87.4% (active) |
| O=C(Nc1ccccc1-c1cn2c(CN3CCNCC3)csc2n1)c1cnc2ccccc2n1 | 68.8% (active) |
| COc1ccc(-c2ccc3c(N4CCOCC4)nc(N4C[C@@H](C)O[C@@H](C)C4)nc3n2)cc1CO | 78.8% (active) |
| CC1(C)CNc2cc(NC(=O)c3cccnc3NCc3ccncc3)ccc21 | 145% |
| COc1cc2nccc(Oc3ccc(NC(=O)Nc4cc(C)on4)c(Cl)c3)c2cc1OC | 81.9% (active) |
| N#Cc1c(NC(=O)c2cccc3ccccc23)sc2c1CCCC2 | 65.1% (active) |
| COc1ccc(-c2ccc3c(N4CCOC[C@@H]4C)nc(N4CCOC[C@@H]4C)nc3n2)cc1CO | 30.6% (active) |
| Cc1cnc(NC(=O)Nc2cc(Br)c(C)cc2OC[C@@H]2CNCCO2)cn1 | 43% (active) |
| COC(=O)c1ccc2c(C(=Nc3ccc(N(C)C(=O)CN4CCN(C)CC4)cc3)c3ccccc3)c(O)[nH]c2c1 | 66.6% (active) |
| Cc1ccc(F)c(NC(=O)Nc2ccc(-c3cccc4[nH]nc(N)c34)cc2)c1 | 99.2% (active) |
